The results in this text go back to the supplement of paper PMC10811239.

This experiment has as its system LEGO organoid PTCC (PTEN-/-; TP53-/-; CDKN2A-/-; CDKN2B-/-). As to the kind of experiment: bioluminescence (viable cell) signal fold change after vs before treatment, normalised to DMSO (ratio); higher = more tumour cell growth / less inhibition. The settings on record: 10 µM; treatment time 6 days. The protocol: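 Luc2-labelled iPSC-derived glioblastoma-like organoids (LEGOs, genotypes PT = PTEN-/-;TP53-/-, PTCC = plus CDKN2A/B-/-, PTN = plus NF1-/-) were treated with 10 uM drug for 6 days (applied every other day) at 37 C. Bioluminescence imaging was done before treatment and 2 days after the last dose. BLI signals were normalised to the DMSO control on the same day and then to the pre-treatment signal (N=3).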
For `NCC1(CC(=O)O)CCCCC1` [Gabapentin], the bioluminescence stood at 1.26.
`CCC1(c2ccc(N)cc2)CCC(=O)NC1=O` (configuration not stated) [Aminoglutethimide]: the bioluminescence came out at 1.11.
As to `O=C(O)CCCc1ccc(N(CCCl)CCCl)cc1` [Chloroambucil], the bioluminescence is 1.06.
Take `CC(C)C[C@H]1C(=O)N2CCC[C@H]2[C@]2(O)O[C@](NC(=O)[C@@H]3C[C@@H]4c5cccc6[nH]cc(c56)C[C@H]4N(C)C3)(C(C)C)C(=O)N12.CC(C)[C@@]1(NC(=O)[C@@H]2C[C@@H]3c4cccc5[nH]cc(c45)C[C@H]3N(C)C2)O[C@@]2(O)[C@@H]3CCCN3C(=O)[C@H](Cc3ccccc3)N2C1=O.CC(C)[C@H]1C(=O)N2CCC[C@H]2[C@]2(O)O[C@](NC(=O)[C@@H]3C[C@@H]4c5cccc6[nH]cc(c56)C[C@H]4N(C)C3)(C(C)C)C(=O)N12.CCC(C)[C@H]1C(=O)N2CCC[C@H]2[C@]2(O)O[C@](NC(=O)[C@@H]3C[C@@H]4c5cccc6[nH]cc(c56)C[C@H]4N(C)C3)(C(C)C)C(=O)N12.CS(=O)(=O)O` [Dihydroergotoxine mesylate]: the bioluminescence was 1.82.
The result for `CN(C)C(=O)Oc1ccc[n+](C)c1.[Br-]` [Mestinon] reads 1.67; that for `COc1cc2c(cc1OC)[C@@H]1CC(=O)[C@@H](CC(C)C)CN1CC2.COc1cc2c(cc1OC)[C@H]1CC(=O)[C@H](CC(C)C)CN1CC2` [Tetrabenazine], 1.1; that for `NCC(CC(=O)O)c1ccc(Cl)cc1` (configuration not stated) [Baclofen], 0.877.
The result for `Cl.Cn1c(CCCC(=O)O)nc2cc(N(CCCl)CCCl)ccc21` [Bendamustine hydrochloride] reads 0.752.
Turning to `COc1ccc(C(CN(C)C)C2(O)CCCCC2)cc1.Cl` (configuration not stated) [Venlafaxine hydrochloride], the bioluminescence stood at 0.737.
In the case of `CCOC(=O)c1cncn1[C@H](C)c1ccccc1` [Etomidate], the bioluminescence worked out at 1.01.
As to `Cc1n[nH]cc1-c1cc2[nH]c([C@@H]3CC4CCN3CC4)nc(=O)c2s1` [Simurosertib], the bioluminescence was determined as 1.46.
The result for `CN[C@@H]1C[C@H]2O[C@@](C)([C@@H]1OC)n1c3ccccc3c3c4c(c5c6ccccc6n2c5c31)C(=O)NC4` [Staurosporine] reads 0.
The result for `CC[C@@H](C(N)=O)N1CCCC1=O` [Levetiracetam] reads 1.07; that for `CCN(C)C(=O)Oc1cccc([C@H](C)N(C)C)c1` [Rivastigmine], 0.555; that for `CCN(C)C(=O)Oc1cccc([C@H](C)N(C)C)c1.O=C(O)[C@H](O)[C@@H](O)C(=O)O` [Rivastigmine tartrate], 0.566.
On to `CC(C)c1cccc(C(C)C)c1O` [Propofol], for which the bioluminescence stood at 0.675.
Regarding `Cc1cccc([C@H](C)c2cnc[nH]2)c1C.Cl` [Dexmedetomidine HCl], the bioluminescence was determined as 1.39.
